Bioassay records deposited in PubChem BioAssay by National Center for Advancing Translational Sciences (NCATS).
IL-1B inflam inh – inhibitors of inflammasome signaling (IL-1 beta secretion); THP-1 LPS/ATP IL-1B secretion, AlphaLISA, 16 h; stronger effect = lower value; activity change, % at 57.5 µM; 360,000 compounds, 4.7% hits; AID 743279; in the data active means activity change below about -50%; inconclusive means mostly about -30% to -49%; further: on the % scale 0 is the no-effect control and ±100 the full control effect
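THP-1 cells pretreated 1 hr with compounds (up to 57.5 uM final), then stimulated with LPS (250 ng/mL final) plus ATP (1.25 mM final); secreted IL-1B measured by AlphaLISA after 16 hr, decreased signal indicating inhibition.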
Chronic BCR inh – chronic active BCR signaling inhibition | ABC-DLBCL IkBa-CBG/CBR reporter, luminescence ratio, 4 h | Potency, µM (doses to about 46.1 µM), for inactives: at the top dose activity change, negative = inhibition, usual class: inhibitors | 340,000 compounds, 0.05% hits | AID 493014; active means well fitted inhibition curve with a large enough effect in the signal ratio, with a control signal flat, not every such curve was filed as active; inconclusive means small, poorly fitted or top-dose-only effect, or effect the other way, or a change in a side signal; the % refers to the signal ratio;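 further: potency means the concentration at half of the fitted maximal effect; plate controls were basal doxycycline-induced cells for no effect and cells given 10 µM MG132 for full effect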
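TMD8 human ABC-DLBCL cells with doxycycline-inducible IκBα–green luciferase fusion and unfused red luciferase, in 0.5% FBS medium; compounds up to 46 uM, 4 h at 37C. Green/red luminescence ratio, filter-overlap corrected, fitted to concentration-response curves.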
MCF10A rereplic – induces DNA re-replication in MCF 10a normal breast cells; MCF 10A DNA re-replication, Hoechst nuclear intensity, 48 h; Potency, µM (top dose mostly 46.1 µM), without a hit: at the top dose activity, positive = re-replication, usual class: activators; 350,000 compounds, 2.9% hits; AID 624296; further: potency means the concentration at half of the fitted maximal effect; % of control where 0% means no effect; nearly all actives have a fitted effect of over 50% in size
TDP1 cell noCPT – qHTS for Inhibitors of human tyrosyl-DNA phosphodiesterase 1 (TDP1): qHTS in cells in absence of CPT; 420,000 compounds, 15% hits; DT40 Tdp1-/- hTDP1 cells, no CPT, ATP luminescence, 48 h; Potency, µM (top dose mostly 46.2 µM), without a hit: top-dose activity change, negative = growth inhibition, most hits filed as inhibitors; AID 686978, 2013; further: potency means the concentration at half of the fitted maximal effect; on the % scale 0 is the no-effect control and ±100 the full control effect; nearly all actives have a fitted effect of over 55% in size
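Readout: luminescence from CellTiter-Glo after 30 min in the dark at RT. Cells: DT40 Tdp1-/- with stable hTDP1, 400/well. Exposure: compounds alone, ≥48 hr, 37 °C.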
DT40 TDP1 CPT – growth inhibition of DT40 Tdp1-/-;hTDP1 cells with camptothecin (screen for TDP1 inhibitors) | chicken DT40 Tdp1-/-;hTDP1 cells + 20 nM CPT, ATP luminescence, 48 h | Potency, µM (titrated, usually from 46.2 µM), for inactives: at the top dose activity change, negative = growth inhibition, usual class: inhibitors | 420,000 compounds, 12% hits; further: potency means the concentration at half of the fitted maximal effect; on the % scale 0 is the no-effect control and ±100 the full control effect; nearly all actives have a fitted effect of over 55% in size
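Cell growth measured by CellTiter-Glo luminescence after a minimum 48 h, 37 C compound exposure with 20 nM CPT in Tdp1-knockout DT40 cells stably expressing hTDP1, seeded 400/well; qHTS titration format.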
SW480 rerep – DNA re-replication induction in SW480 cells; 340,000 compounds, 1.8% hits; SW480 DNA re-replication, Hoechst DNA content imaging, 48 h; Potency, µM (highest dose often 46.1 µM), for inactives: at the highest dose re-replication activation, hits mostly activators; further: potency means the concentration at half of the fitted maximal effect; % of control where 0% means no effect; nearly all actives have a fitted effect of over 55% in size
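DNA re-replication was detected as more nuclei of elevated Hoechst intensity after 48 hr exposure to compound (23 nL pinned per well of 250 cells).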
Active calls of the source: *; ? = inconclusive; . = no result given; [ ] = another dose, or the depositor's remark. A selection: hits, their analogues and other compounds. The true share with any hit is near 19%. Unless noted, the call rests on the fitted dose curve; in most records, active means well fitted curve in the direction sought with a large enough effect; inconclusive means small, poorly fitted or top-dose-only effect, or another doubt; inactive means no such curve, though single readings can be large; an effect the other way counts as inactive or inconclusive.

SMILES	IL-1B inflam inh	Chronic BCR inh	MCF10A rereplic	TDP1 cell noCPT	DT40 TDP1 CPT	SW480 rerep
Cc1ccc(S(=O)(=O)N2CCN(c3nc(-c4ncccn4)nc4ccccc34)CC2)cc1	.	.	.	11µM*	?	.
NC(=O)NC(CC(=O)NCc1ccc2c(c1)OCO2)c1ccccc1Cl (centres undefined)	12	-1%	-25%	-5%	2%	2%
CC(C)C(=O)N1CCC1(C)C(=O)Nc1ccc2[nH]ccc2c1 (centres undefined)	0	.	.	7%	-18%	.
Cc1ccc(C)c(OCC(=O)NCC(c2ccco2)N2CCCCC2)c1 (centres undefined)	-23	-1%	19%	?	?	-18%
COc1ccc(CNc2nc(-c3ccc(OC)cc3)cc(C(F)(F)F)n2)cc1	.	.	.	5.8µM*	13µM*	.
CC(C)NC(=O)C(c1ccc(F)cc1)N(Cc1ccco1)C(=O)CCC(=O)Nc1ccccn1 (centres undefined)	-8	-4%	0%	-4%	5%	-13%
N#Cc1cccc(NC(=O)C2CCN(c3cnccn3)CC2)c1	.	.	.	-15%	-3%	.
Cc1c(C(C)NC(=O)c2cc(COc3cccc4cnccc34)on2)cnn1C (centres undefined)	-7	?	3%	13µM*	23µM*	-15%
COc1cc(/C=C2/C(=O)NN(c3ccc(C)c(Cl)c3)C2=O)cc([N+](=O)[O-])c1O	-9	7%	0%	0%	-9%	-33%
Cc1ccc(C(=O)OCC(=O)Nc2nc(-c3ccccc3)cs2)cc1NC(=O)c1ccco1	-80*	5%	?	?	?	-9%
O=[N+]([O-])c1ccc(NN=C(Oc2ccccc2)c2ccc([N+](=O)[O-])cc2)cc1	?	.	.	?	-17%	.
O=[N+]([O-])c1ccc(Sc2ccc(F)cc2)nc1	?	.	1%	-7%	-28%	-8%
COc1cccc(-c2cc(C(F)(F)F)nc(N3CCN(c4ccccc4)CC3)n2)c1	-5	-1%	?	?	3%	-2%
S=C(Nc1cccc(Cl)c1)N(CCCN1CCCC1)Cc1cccn1Cc1ccc(Cl)cc1	-101*	?	?	18µM*	?	-1%
O=C(CSc1nnc(SCc2ccc(Cl)cc2)s1)N/N=C/c1c(Cl)cccc1Cl	18	0%	?	26µM*	?	.
N#C/C(=C\c1ccccc1[N+](=O)[O-])C(=O)NC1CCCCC1	-72*	?	?	15µM*	?	?
CCN(CC)C(=O)C1=C(C)N(CCC2=CCCCC2)C(=O)C(CC(=O)NC(c2ccccc2)c2ccccc2)C1 (centres undefined)	3	.	.	?	18µM*	.
COc1ccccc1CNC(=O)CCc1c(C)nc2cc(-c3ccc(Cl)cc3)nn2c1C	.	.	.	-17%	-24%	.
O=C(O)COc1ccccc1/C=C1\C(=O)Nc2ccc(Br)cc21	29	1%	-16%	5%	12%	-8%
COc1cccc(C(c2nnnn2Cc2ccco2)N2CCN(Cc3ccccc3)CC2)c1OC (centres undefined)	-13	3%	-3%	-19%	?	?
CC(C)(O)C(=O)N=Nc1c(O)[nH]c2ccccc12	3	?	-1%	-3%	0%	0%
Cc1ccccc1OCC(=O)N(Cc1ccc(N(C)C)cc1)CC1CCCO1 (centres undefined)	.	.	.	21µM*	?	.
CC(=O)Nc1cccc(OCC(O)Cn2c(C)nc3ccccc32)c1 (centres undefined)	9	-1%	1%	16µM*	?	-8%
Fc1ccc(Nc2c(-c3ccco3)nc3ccccn23)cc1	-64*	15%	-3%	5.8µM*	15µM*	0%
Nc1cc(=O)[nH]c(SCc2ccccc2Cl)n1	-9	-5%	-2%	?	-25%	-3%
SMILES	IL-1B inflam inh	Chronic BCR inh	MCF10A rereplic	TDP1 cell noCPT	DT40 TDP1 CPT	SW480 rerep
CCOc1ccc(NC(=O)CN(C)C(=O)c2ccccc2-n2cnnn2)cc1OCC	26	-8%	-35%	?	-22%	4%
CCC(c1nnnn1CCOC)N(Cc1ccc(C)cc1)Cc1cc2cc(OC)ccc2[nH]c1=O (centres undefined)	-27	9%	1%	7.3µM*	?	-6%
CCOc1ccccc1N(CC(=O)Nc1cccnc1)S(=O)(=O)c1ccc(C)cc1	2	?	?	?	18µM*	0%
CC(C)CCN(C(=O)c1csnn1)C(C(=O)NC1CCCCC1)c1ccc(F)cc1 (centres undefined)	-57*	-2%	2%	?	-17%	1%
CC(C)N1C(=O)CSC1c1ccc(Br)cc1 (centres undefined)	-8	1%	-26%	1%	1%	-2%
CCc1ccccc1N1CC(c2nc3ccccc3n2CCC2CCCCC2)CC1=O (centres undefined)	.	.	.	5.2µM*	5.8µM*	.
CNC(=O)c1cc2cccc(OC)c2oc1=O	15	-16%	37%	10%	-7%	2%
CCOC(=O)c1cnc(SC)nc1Oc1cccc(NC(=O)c2ccc(C)cc2)c1	25	1%	-1%	15µM*	?	-8%
COc1cc(/C=N/NC(=Nc2ccc(C)cc2)c2nc3ccccc3s2)ccc1O	-13	?	?	16µM*	14µM*	?
COc1cc(/C=N\Nc2nc(-c3ccc(C)cc3)c(NC(C)=O)s2)ccc1O	-62*	-1%	1%	-18%	-24%	-11%
Cc1ccc(C(O)c2ccncc2)cc1 (centres undefined)	-11	2%	-25%	?	?	2%
O=C(Cn1c(=O)[nH]c2ccsc2c1=O)N1CCN(c2ccc(F)cc2)CC1	3	?	-2%	?	-24%	-7%
COc1cc(CN2C(=S)NC(C)(C)CC2(C)O)cc(OC)c1 (centres undefined)	13	8%	2%	-6%	1%	-4%
COc1cccc(N2CCN(C(=O)c3ccc(CS(=O)c4cccc(Cl)c4)o3)CC2)c1 (centres undefined)	.	.	.	0.52µM*	0.52µM*	.
